We go through four compounds from PubChem BioAssay AID504545 (Broad Institute, 2011).

Each structure is given as a SMILES string. Entries with a potency or affinity are not part of this list. Results filed as inconclusive are left out. Unmarked numbers belong to inactive results. The rule behind the calls is not given here.

The target of the assay is Cyclin-dependent kinase 5 activator 1 (Homo sapiens) + Cyclin-dependent kinase 5 (Homo sapiens) (UniProt Q15078+Q00535). Put plainly: blockade of human CDK5 activity – biochemical, cherry-picked samples, set 2, dose response (AID 504545). The note with it: CDK5/p35 kinase activity, biochemical plate reader; series mostly up to 30 µM; activity change, negative = inhibition: at the top concentration.
Cyclin-dependent kinase 5 activator 1 (Homo sapiens) + Cyclin-dependent kinase 5 (Homo sapiens), sequence (Q00535 whole entry, looked up): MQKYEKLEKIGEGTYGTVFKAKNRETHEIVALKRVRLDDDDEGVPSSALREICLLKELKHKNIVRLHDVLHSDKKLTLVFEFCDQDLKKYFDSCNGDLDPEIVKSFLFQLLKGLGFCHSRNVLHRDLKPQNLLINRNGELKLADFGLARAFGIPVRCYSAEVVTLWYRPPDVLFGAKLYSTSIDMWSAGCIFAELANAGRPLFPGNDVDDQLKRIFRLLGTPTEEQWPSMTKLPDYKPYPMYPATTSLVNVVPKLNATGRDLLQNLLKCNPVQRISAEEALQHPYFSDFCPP
Cyclin-dependent kinase 5 activator 1 (Homo sapiens) + Cyclin-dependent kinase 5 (Homo sapiens), sequence (Q15078 whole entry, looked up): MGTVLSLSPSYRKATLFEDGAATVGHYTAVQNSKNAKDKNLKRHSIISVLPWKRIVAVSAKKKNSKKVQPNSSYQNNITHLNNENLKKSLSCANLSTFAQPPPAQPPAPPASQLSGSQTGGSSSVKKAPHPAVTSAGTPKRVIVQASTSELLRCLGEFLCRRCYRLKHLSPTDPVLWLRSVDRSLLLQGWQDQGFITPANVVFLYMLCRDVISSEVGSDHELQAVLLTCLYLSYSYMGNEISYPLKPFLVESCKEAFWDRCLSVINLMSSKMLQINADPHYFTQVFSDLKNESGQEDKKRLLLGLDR
For `Nc1ncnc2c1ccn2[C@@H]1O[C@H](CO)[C@@H](O)[C@H]1O`, the “activity change, negative = inhibition” value is 1.79%. The result for `NC(=O)c1c(Br)n(C2OC(CO)C(O)C2O)c2ncnc(N)c12` (centres undefined) reads -11%. The result for `Nc1ccc(CC2=NCCN2)cc1` reads -11.6%. The result for `COc1cc2c(ccc3c4cc(OC)c(OC)cc4c[n+](C)c23)cc1O` reads -2.52%.
